Compound activity: PubChem, National Center for Advancing Translational Sciences (NCATS)
KB-V1 cytotox: qHTS assay for MDR1-selective chemotherapeutics: Primary screen using the drug-selected MDR subline cells KB-V1; KB-V1 MDR cells viability, CellTiter-Glo, 72 h; Potency, µM (titrated, usually from 46.1 µM), most hits filed as cytotoxic; 3.4% of 400,000 active; AID 1347076, 2019; note: nearly all actives have a fitted effect of over 60% in size
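Drug-selected KB-V1 cells, grown in DMEM lacking phenol red with 10% FBS, receive compound titrations; after three days at 37 degrees C, surviving cell ATP is quantified by CellTiter-Glo luminescence and responses normalized and curve-fitted.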
KB-3-1 tox: qHTS assay for MDR1-selective chemotherapeutics: Primary screen using the parental adenocarcinoma cell KB-3-1 | Potency, µM (highest dose often 46.1 µM), hits mostly cytotoxic | KB-3-1 viability, CellTiter-Glo ATP luminescence, 72 h | 1.4% of 400,000 active; note: nearly all actives have a fitted effect of over 60% in size
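Cells are dispensed, compounds pinned in, plates held at 37 °C for 72 h, then CellTiter-Glo is added and luminescence read after 10 minutes. Cell line: parental KB-3-1 in phenol-red-free DMEM, 10% FBS.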
HT1080 IDH1KD tx: qHTS for induction of synthetic lethality in tumor cells producing 2HG: qHTS for the HT-1080-IDH1KD cell line | Potency, µM (series often up to 46.1 µM), for the others: top-dose activity, negative = toxicity, most hits filed as cytotoxic | AID 686971, 2013 | HT-1080 IDH1 knockdown viability, ATP luminescence, 48 h | 2% of 360,000 active;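 note: 0% = DMSO wells and -100% = cell-free medium wells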
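Assay cells: HT-1080 with IDH1 knockdown, 750 per well, RPMI/5% FBS. Exposure: 48 h at 37 °C following 2 h pre-incubation. Read: CellTiter-Glo luminescence; fitted concentration-response, curve class assigned.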
TDP1 cell noCPT: qHTS for Inhibitors of human tyrosyl-DNA phosphodiesterase 1 (TDP1): qHTS in cells in absence of CPT; DT40 Tdp1-/- hTDP1 cells, no CPT, ATP luminescence, 48 h; Potency, µM (top dose mostly 46.2 µM), for the others: top-dose activity change, negative = growth inhibition, most hits filed as inhibitors; 15% of 420,000 active; AID 686978, 2013; note: nearly all actives have a fitted effect of over 55% in size
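Growth of hTDP1-complemented DT40 Tdp1-knockout cells is measured by ATP luminescence after at least 48 hr compound exposure at 37 °C, with DMSO substituting for the 20 nM CPT used in the parallel screen.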
DT40 TDP1 CPT: qHTS for Inhibitors of human tyrosyl-DNA phosphodiesterase 1 (TDP1): qHTS in cells in presence of CPT; chicken DT40 Tdp1-/-;hTDP1 cells + 20 nM CPT, ATP luminescence, 48 h; Potency, µM (series often up to 46.2 µM), for inactives: top-dose activity change, negative = growth inhibition, usual class: inhibitors; 12% of 420,000 active; AID 686979, 2013; note: nearly all actives have a fitted effect of over 55% in size
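Chicken DT40 Tdp1-/- cells complemented with human TDP1, 400 cells/well, exposed to compounds plus 20 nM camptothecin for at least 48 h at 37 C; viability read as ATP content by CellTiter-Glo luminescence.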
HT1080NT lethal: qHTS for induction of synthetic lethality in tumor cells producing 2HG: qHTS for the HT-1080-NT fibrosarcoma cell line. AID 686970, 2013. HT-1080-NT fibrosarcoma viability, CellTiter-Glo ATP luminescence, 48 h. 1.6% of 360,000 active. Potency, µM (highest dose often 46.1 µM), for the others: at the top dose activity, negative = less viability, usual class: cytotoxic;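 note: NT is the 2HG producing partner of a matched IDH1 knockdown line; 0% = DMSO-treated cells and -100% = media-only wells without cells; nearly all actives have a fitted effect of over 55% in size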
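HT-1080-NT fibrosarcoma cells (2HG-overproducing), 750 cells/well in RPMI with 5% FBS, dosed after 2 h and incubated 48 h at 37C. CellTiter-Glo luminescence normalized to DMSO and no-cell wells; concentration-response curves fitted and classed.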
The depositor's hits bear a star; i = inactive; u = inconclusive; x = no result given; ! = not active in a repeat; [ ] = another dose, or the depositor's remark. An excerpt weighted towards active compounds, which were near 19% of everything screened. Calls come from the whole dose curve; as a rule, active = well fitted curve in the direction sought with a large enough effect; inconclusive = small, poorly fitted or top-dose-only effect, or another doubt; inactive = no such curve, though single readings can be large; an effect the other way counts as inactive or inconclusive. Unless noted, % is set by controls: 0 for no effect and ±100 for the full control effect; potency is the fitted concentration of half-maximal effect.

SMILES	KB-V1 cytotox	KB-3-1 tox	HT1080 IDH1KD tx	TDP1 cell noCPT	DT40 TDP1 CPT	HT1080NT lethal
C[C@]12CCC3C(CC[C@H]4C[C@@H](O)CC[C@]34C)C1=CC[C@@H]2O (stereo not given in full)	u	i	-2%	u	-27%	-11%
Cn1c(O)c(C(=Nc2ccccc2)SCc2ccccc2Cl)c(=O)n(C)c1=O	u	18µM*	13µM*	8.2µM*	5.8µM*	u
O=S(=O)(c1cc(Cl)cc(Cl)c1)N1Cc2cc(N3CCOCC3)ccc2-n2nncc2C1	i	i	-7%	u	u	-10%
CCOC(=O)[C@]12Cc3cc(OC)ccc3[C@H]1N(C1CCCCC1)C(=O)c1cc(OC)ccc12	u	16µM*	18µM*	4.6µM*	2.6µM*	23µM*
CC1(CCO)C(=O)NC(=S)NC1=O	i	i	-3%	-14%	2%	0%
O=S(=O)(O)C(F)(F)C(F)(F)C(F)(F)C(F)(F)C(F)(F)C(F)(F)C(F)(F)C(F)(F)F	x	x	x	u	-21%[92.5 µM]	x
Cc1ccc(-c2nn3c(C)nnc3c3ccccc23)cc1S(=O)(=O)NCCO	i	u	-22%	21µM*!	u	-17%
CC12CC[C@H]3[C@@H](CCC4(O)C[C@H](O)CCC34/C=N/NC(=O)c3ccccc3F)C1(O)CCC2C1=CC(=O)OC1 (stereo not given in full)	i	18µM*	u	21%	2%	-12%
N#CC1=C(N)Oc2c(c(=O)sc3ccccc23)C1c1cccnc1 (stereo not given)	i	u	4.6µM*	8.2µM*	8.2µM*	3.3µM*
Cc1nc2n(c(=O)c1CCN1CCC(c3noc4cc(F)ccc34)CC1)CCCC2	u	i	1%	u	u	8%
CCC(=O)N1CC(=O)Nc2ccc(C)cc2C1c1ccc(F)cc1 (stereo not given)	i	i	x	9.2µM*	3.7µM*	x
COc1ccccc1C1CC2CCC(C1OC(C)=O)N2Cc1ccccc1 (stereo not given)	i	i	-3%	u	u	8%
COC(=O)C1=C(c2ccc(OC(F)(F)F)cc2)C[C@@H]2CC[C@H]1N2C(=O)NC1Cc2ccccc2C1	i	i	0%	u	23µM*	0%
C[C@@H]1O[C@@H](O[C@@H]2C=C3CCC4C(CC[C@]5(C)[C@@H](c6ccc(=O)oc6)CC[C@]45O)[C@@]3(C)CC2)[C@H](O)[C@H](O)[C@H]1O (stereo not given in full)	u	0.01µM*	0.0092µM*	0.015µM*	0.058µM*	0.0073µM*
CN[C@@H]1C[C@H](c2ccc(Cl)c(Cl)c2)c2ccccc21	x	x	x	9.4µM*	8.4µM*	x
c1ccc(NC2=Nc3ccccc3CC2)cc1	i	i	-7%	u	-29%	-1%
COc1ccccc1OCCCn1cc(C=O)c2ccccc21	i	i	-11%	21µM*	u	-15%
CN1CCC(O)(c2ccccc2)C2CCCC21 (stereo not given)	i	i	-2%	-36%	-3%	17%
CN1C[C@@H](CO)C=C2c3cccc4[nH]cc(c34)CC21 (stereo not given in full)	x	x	x	-24%	10%	x
CCc1cc2c(s1)-n1c(C)nnc1CN=C2c1ccccc1Cl	x	x	x	-19%	u	x
COC(=O)C1=C(c2cccc3c2S(=O)(=O)c2ccccc2-3)C[C@@H]2CC[C@H]1N2C(=O)N1CCc2cc(OC)c(OC)cc2C1	i	i	-13%	21µM*	21µM*	-5%
CC(C)NC(=O)N1CCC2(CCNCC2)CC1	x	x	x	-12%	6%	x
COc1ccc(CNc2oc(-c3cccc4ccccc34)nc2P(=O)(OC)OC)cc1	i	i	-3%	u	u	-6%
Nc1ccc(N=Nc2ccccc2)cc1	i	i	-14%	u	-9%	-12%
CC(=O)OC[C@]12CCC(C)=C[C@H]1O[C@@H]1[C@H](O)[C@@H](OC(C)=O)[C@@]2(C)[C@]12CO2	u	u	0.21µM*	0.016µM*	0.021µM*	u
SMILES	KB-V1 cytotox	KB-3-1 tox	HT1080 IDH1KD tx	TDP1 cell noCPT	DT40 TDP1 CPT	HT1080NT lethal
OC(CN1CC=C(c2ccccc2)CC1)c1ccccc1 (stereo not given)	i	i	1%	u	-9%	-2%
Cc1ccc(Cl)cc1N1CCN(C(=O)C2CCN(S(=O)(=O)c3ccc4c(c3)oc(=O)n4C)CC2)CC1	i	i	x	0.73µM*	1.2µM*	x
C=CCN=C=S	x	x	x	-9%	-6%	x
CCOc1cc2[nH]c(=O)n(CCCC(=O)N3CCN(c4cccc(Cl)c4)CC3)c(=O)c2cc1OCC	u	i	x	3.3µM*	5.8µM*	x
COc1ccc(N2C(=O)/C(=C/c3ccc(N(C)C)o3)C(=O)NC2=S)cc1	i	i	8%	-5%	-18%	-1%
CCOc1ccc2nc(NC(=O)c3cccn(Cc4ccccc4C)c3=O)sc2c1	i	i	x	2%	2%	x
CN1C(=O)c2ccccc2Sc2ccc(NC(=O)NCc3ccc(Cl)cc3)cc21	i	u	x	16µM*	23µM*	x
CCOC(=O)[C@]12Cc3cc(C)ccc3[C@H]1N(C1CCCCC1)C(=O)c1cc(OC)ccc12	4.1µM*	3.3µM*	3.3µM*	1µM*	1.2µM*	2.9µM*
NC(=O)Cc1cccc(C(=O)c2ccccc2)c1N	x	x	x	u	-14%	x
CCC(c1nnnn1Cc1ccccc1)N1CCC2(CC1)C(=O)NCN2c1ccccc1 (stereo not given)	i	i	-10%	u	u	3%
CCCCCCC(C)(C)c1ccc([C@@H]2C[C@H](O)CC[C@@H]2CCCO)c(O)c1	x	x	x	3µM*	19µM*	x
FC(F)(F)c1cccc(-n2nnnc2C2(N3CCOCC3)CCCCC2)c1	u	i	5%[9.24 µM]	u	u	5%
